Data reported in PubChem BioAssay (NCI).
Compounds without any hit were thinned out: in the full panel of roughly 79,000, 15% have a hit. The source made the active and inactive calls. No stated cut-off is given here; in the data, active means growth inhibition above about 70%; inactive means the rest.

What was measured:
[1] = NCI Yeast Anticancer Drug Screen. Data for the rad50 strain (AID 155);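 further: 0% = growth of vehicle-only cultures of the same strain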; conditions: S. cerevisiae rad50 strain growth inhibition, active compounds read high
How it was run: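 Inhibition values express reduced yeast growth in compound-treated cultures relative to vehicle-treated controls.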

[2] = NCI Yeast Anticancer Drug Screen. Data for the mec2-1 strain (AID 157); conditions: S. cerevisiae mec2-1 strain, active compounds read high
How it was run: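 Growth inhibition is read against vehicle-treated controls after compound exposure of the mec2-1 yeast strain, which is defective in DNA damage repair or cell cycle control.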

[3] = NCI Yeast Anticancer Drug Screen. Data for the sgs1 mgt1 strain (AID 161);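 further: 0% = growth of cultures given vehicle only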; conditions: S. cerevisiae sgs1 mgt1 strain, active compounds read high
How it was run: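 Compounds are added to genetically altered yeast, and growth is compared with cultures given vehicle alone to give percent inhibition.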

[4] = NCI Yeast Anticancer Drug Screen. Data for the cln2 rad14 strain (AID 165);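 further: 0% = growth equal to vehicle treated cultures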; conditions: S. cerevisiae cln2 rad14 strain, active compounds read high
How it was run: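 Growth inhibition, relative to vehicle-treated controls, is the read-out. The test organism is a yeast strain with defined genetic alterations, cln2 rad14.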

[5] = NCI Yeast Anticancer Drug Screen. Data for the bub3 strain (AID 167); conditions: S. cerevisiae bub3 mutant strain, active compounds read high
How it was run: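 Steps: expose the mutant yeast strain to compound; grow alongside vehicle-treated cultures; measure growth; express inhibition against the vehicle cultures.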

[6] = NCI Yeast Anticancer Drug Screen. Data for the mlh1 rad18 strain (AID 175); conditions: S. cerevisiae mlh1 rad18 strain growth inhibition, active compounds read high
How it was run: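 Cells of a genetically altered yeast strain, deficient in DNA damage repair, were treated with compound. Their growth was then compared with that of vehicle-treated cultures to give inhibition.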

[7] = at 5.0 µM (retest, dose inferred, filed as 0.5)
[8] = at 50.0 µM (retest, dose inferred, filed as 5.0)

Measured: growth inhibition

C#CC(CC(C)C)(CC(C)C)OC(=O)Nc1ccccc1
inactive: [1]; [7] 5% | [2]; [7] 1% | [3]; [7] 4% | [4]; [7] 3% | [5]; [7] 3%
active: [1]; [8] 95% | [1]; at 50.0 µM 97.9% | [2]; [8] 97% | [2]; at 50.0 µM 97.3% | [3]; [8] 98% | [3]; at 50.0 µM 98.1% | [4]; [8] 96% | [4]; at 50.0 µM 97.7% | [5]; [8] 94% | [5]; at 50.0 µM 97.5%

COc1ccc(C2=CCC3C4CC=C5CC(O)CCC5(C)C4CCC23C)s1 (stereo unspecified)
active: [3]; [8] 82% | [6]; [8] 75% | [6]; at 50.0 µM 94.7%
inactive: [1]; [7] 0% | [1]; [8] 13% | [1]; at 50.0 µM 59.7% | [2]; [7] -17% | [2]; [8] 63% | [2]; at 50.0 µM 64.1% | [3]; [7] -23% | [3]; at 50.0 µM 59.6% | [4]; [7] -3% | [4]; [8] 18% | [4]; at 50.0 µM 53.5% | [5]; [7] -1% | [5]; [8] 30% | [5]; at 50.0 µM 66% | [6]; [7] 19%

c1ccc(N=c2sc3ccccc3sc2=Nc2ccccc2)cc1
inactive: [1]; [8] 32% | [1]; at 50.0 µM 51% | [2]; [7] 56% | [2]; [8] 50% | [2]; at 50.0 µM 32.4% | [3]; [8] 60% | [3]; at 50.0 µM 21.8% | [4]; [8] 69% | [4]; at 50.0 µM 59.5% | [5]; at 50.0 µM 31.7% | [6]; [8] 56% | [6]; at 50.0 µM -16%
active: [1]; [7] 94% | [3]; [7] 71% | [4]; [7] 96% | [5]; [7] 93% | [5]; [8] 76% | [6]; [7] 93%

O=C1C(Cl)C(c2cc(Br)cc(Br)c2O)N1n1cnc2ccccc2c1=O (stereo unspecified)
active: [1]; [8] 96% | [1]; at 50.0 µM 89.8% | [2]; [8] 94% | [2]; at 50.0 µM 86.7% | [3]; [8] 98% | [3]; at 50.0 µM 94.5% | [4]; [8] 87% | [5]; [8] 98% | [5]; at 50.0 µM 93% | [6]; [8] 98% | [6]; at 50.0 µM 97.7%
inactive: [1]; [7] 15% | [2]; [7] 35% | [3]; [7] 25% | [4]; [7] -16% | [4]; at 50.0 µM 59.2% | [5]; [7] 22% | [6]; [7] 20%

NC(N)=Nc1ccc(N=C(N)N)cc1
inactive: [1]; [7] 3% | [1]; [8] 2% | [2]; [7] 1% | [2]; [8] -2% | [3]; [7] -1% | [3]; [8] -3% | [3]; at 50.0 µM 17.1% | [4]; [7] 1% | [4]; [8] 1% | [4]; at 50.0 µM 60.8% | [5]; [7] 3% | [5]; [8] 3% | [6]; [7] 2% | [6]; [8] 2% | [6]; at 50.0 µM 45.5%
active: [1]; at 50.0 µM 92% | [2]; at 50.0 µM 99.7% | [5]; at 50.0 µM 99.2%

S=C(C#Cc1ccccc1)Nc1ccccc1
active: [1]; [8] 87% | [1]; at 50.0 µM 99.3% | [2]; [8] 97% | [2]; at 50.0 µM 99.4% | [3]; [8] 96% | [3]; at 50.0 µM 96.7% | [4]; [8] 94% | [4]; at 50.0 µM 99% | [5]; [8] 96% | [5]; at 50.0 µM 99%
inactive: [1]; [7] -73% | [2]; [7] -36% | [3]; [7] -30% | [4]; [7] -37% | [5]; [7] -47%

S=C(NCc1ccccc1)N/N=C/c1ccccn1
inactive: [1]; [7] -22% | [1]; [8] 65% | [1]; at 50.0 µM 20.6% | [2]; [7] 9% | [2]; [8] 57% | [2]; at 50.0 µM 17.4% | [3]; [7] -9% | [3]; [8] 60% | [3]; at 50.0 µM 49.8% | [4]; [7] 23% | [4]; at 50.0 µM 62% | [5]; [7] -22% | [5]; at 50.0 µM 63.9%
active: [4]; [8] 83% | [5]; [8] 72%

COc1ccccc1C1c2cc3c(cc2OC2(OC)COC(=O)C12)OCO3 (stereo unspecified)
inactive: [1]; [7] 24% | [1]; [8] 58% | [1]; at 50.0 µM 9.85% | [2]; [7] 22% | [2]; [8] 42% | [2]; at 50.0 µM 0% | [3]; [7] 11% | [3]; [8] 42% | [3]; at 50.0 µM 1.95% | [4]; [7] 20% | [4]; [8] 35% | [4]; at 50.0 µM 17% | [5]; [7] 32% | [5]; [8] 54% | [5]; at 50.0 µM 17.2% | [6]; [7] 23% | [6]; [8] 69% | [6]; at 50.0 µM 22%

Nc1ccc2c(c1)C(=O)c1ccccc1-2
inactive: [1]; [7] 9% | [1]; [8] 57% | [1]; at 50.0 µM 68.2% | [2]; [7] 3% | [2]; [8] 15% | [2]; at 50.0 µM 26.1% | [3]; [7] 0% | [3]; [8] 6% | [3]; at 50.0 µM 21.4% | [4]; [7] 1% | [4]; [8] 7% | [4]; at 50.0 µM 11.6% | [5]; [7] 2% | [5]; [8] 9% | [5]; at 50.0 µM -6.55% | [6]; [7] 2% | [6]; [8] 25% | [6]; at 50.0 µM 14.2%

OC(CCN1CCCCC1)(Cc1ccccc1)c1cccc(Cl)c1 (stereo unspecified)
active: [3]; [8] 78% | [3]; at 50.0 µM 73.1% | [4]; at 50.0 µM 77.8%
inactive: [1]; [7] 8% | [1]; [8] 46% | [1]; at 50.0 µM 58.1% | [2]; [7] 4% | [2]; [8] 40% | [2]; at 50.0 µM 26.6% | [3]; [7] 28% | [4]; [7] 17% | [4]; [8] 52% | [5]; [7] 15% | [5]; [8] 62% | [5]; at 50.0 µM 50.9% | [6]; [7] 17% | [6]; [8] 64% | [6]; at 50.0 µM 60.3%
